Assay in all cases: DAPPL (digital affinity profiling via proximity ligation, sequencing); 10 mM Tris-HCl pH 7.5, 50 mM NaCl, 1 mM DTT, 4% glycerol, room temperature, 30 min; GST-TFs on glutathione beads, 16-mer random dsDNA library, 0.1% formaldehyde crosslink after washing; high values mean tight binding
In assay [1] the target is T1, FEV (Homo sapiens, UniProt Q99581 1-238).
T1 sequence: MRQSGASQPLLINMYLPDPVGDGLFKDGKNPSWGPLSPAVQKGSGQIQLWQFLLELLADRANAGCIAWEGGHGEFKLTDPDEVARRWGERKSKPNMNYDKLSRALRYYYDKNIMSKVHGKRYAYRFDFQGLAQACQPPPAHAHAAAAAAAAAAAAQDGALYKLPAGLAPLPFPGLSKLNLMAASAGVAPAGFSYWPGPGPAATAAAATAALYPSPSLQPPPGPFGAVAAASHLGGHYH
The following applies: protein: recombinant; tags: N-terminal GST; dsDNA, one strand shown. In a few lines:
(§1)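 Binding signal is defined as a hexamer's read frequency for one factor over its frequency for the tag-only sample. To obtain reads, GST-fused human transcription factors were expressed in yeast, captured on glutathione beads, barcoded with DNA and pooled with that sample. Pools met 200 nmole of a 16-mer random double-stranded DNA library in Tris/NaCl/DTT/glycerol buffer for 30 min at room temperature before washing, 0.1% formaldehyde crosslinking, proximity ligation (BsaI/T4 ligase, 1 h, 37 °C), PCR and Illumina NextSeq500 sequencing.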

The target in assay [2] is ETV5 (Homo sapiens, UniProt P41161 1-510). The following applies: protein: recombinant; tags: N-terminal GST; dsDNA, one strand shown. In short, it runs like this:
as §1

The target in assay [3] is HSF1 (Homo sapiens, UniProt Q00613 1-529). The following applies: protein: recombinant; tags: N-terminal GST; chain copies: 3; dsDNA, one strand shown. In short, it runs like this: as §1
In assay [4] the target is T2, SPIC (Homo sapiens, UniProt Q8N5J4 1-248).
T2 sequence: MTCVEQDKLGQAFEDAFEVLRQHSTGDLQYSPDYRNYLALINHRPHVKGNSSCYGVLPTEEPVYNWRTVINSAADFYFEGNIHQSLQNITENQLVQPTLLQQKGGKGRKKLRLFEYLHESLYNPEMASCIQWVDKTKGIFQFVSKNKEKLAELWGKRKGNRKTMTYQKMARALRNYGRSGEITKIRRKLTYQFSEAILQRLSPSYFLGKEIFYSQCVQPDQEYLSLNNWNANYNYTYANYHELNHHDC
The following applies: protein: recombinant; tags: N-terminal GST; dsDNA, one strand shown. In short, it runs like this:
as §1

Assay [5] has as its target ELF4 (Homo sapiens, UniProt Q99607 1-663). Particulars: protein: recombinant; tags: N-terminal GST; dsDNA, one strand shown. In a few lines:
as §1

In assay [6] the target is T3, ELK4 (Homo sapiens, UniProt P28324-2 1-405).
T3 sequence: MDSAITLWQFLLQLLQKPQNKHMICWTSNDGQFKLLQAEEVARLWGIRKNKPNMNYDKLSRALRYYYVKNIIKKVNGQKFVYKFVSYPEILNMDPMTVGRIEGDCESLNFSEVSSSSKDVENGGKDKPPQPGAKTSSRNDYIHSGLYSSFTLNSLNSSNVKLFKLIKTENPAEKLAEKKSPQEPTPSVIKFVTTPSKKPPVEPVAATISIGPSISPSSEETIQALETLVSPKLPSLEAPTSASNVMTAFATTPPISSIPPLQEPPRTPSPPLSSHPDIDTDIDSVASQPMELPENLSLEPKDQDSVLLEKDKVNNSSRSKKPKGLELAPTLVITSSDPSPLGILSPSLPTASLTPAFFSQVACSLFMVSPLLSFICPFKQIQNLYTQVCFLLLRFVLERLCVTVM
The following applies: protein: recombinant; tags: N-terminal GST; dsDNA, one strand shown. In a few lines: as §1

Assay [7] has as its target T4, ETV2 (Homo sapiens, UniProt O00321 1-342).
T4 sequence: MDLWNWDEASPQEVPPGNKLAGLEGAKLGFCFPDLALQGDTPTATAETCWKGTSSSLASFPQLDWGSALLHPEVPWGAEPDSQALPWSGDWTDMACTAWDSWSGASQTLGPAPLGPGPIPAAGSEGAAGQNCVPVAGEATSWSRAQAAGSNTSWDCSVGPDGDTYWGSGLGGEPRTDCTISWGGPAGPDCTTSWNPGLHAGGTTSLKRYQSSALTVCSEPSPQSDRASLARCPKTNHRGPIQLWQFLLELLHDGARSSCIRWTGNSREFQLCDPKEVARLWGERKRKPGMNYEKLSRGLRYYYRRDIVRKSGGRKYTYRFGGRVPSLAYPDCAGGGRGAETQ
The following applies: protein: recombinant; tags: N-terminal GST; dsDNA, one strand shown. In a few lines: as §1

Assay [8] concerns the target T5, ELF3 (Homo sapiens, UniProt P78545 1-371).
T5 sequence: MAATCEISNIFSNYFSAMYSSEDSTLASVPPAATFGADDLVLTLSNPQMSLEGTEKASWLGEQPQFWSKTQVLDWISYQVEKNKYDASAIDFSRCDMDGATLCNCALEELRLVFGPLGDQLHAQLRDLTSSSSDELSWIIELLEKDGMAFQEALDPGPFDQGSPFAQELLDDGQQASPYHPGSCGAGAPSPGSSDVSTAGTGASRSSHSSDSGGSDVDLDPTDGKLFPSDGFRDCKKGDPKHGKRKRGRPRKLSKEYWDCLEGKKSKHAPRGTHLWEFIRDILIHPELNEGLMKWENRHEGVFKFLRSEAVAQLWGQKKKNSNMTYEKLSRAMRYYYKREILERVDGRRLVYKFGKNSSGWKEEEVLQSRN
The following applies: protein: recombinant; tags: N-terminal GST; dsDNA, one strand shown. In short, it runs like this: as §1

For assay [9], the target named is CRX (Homo sapiens, UniProt O43186 1-299). Particulars: protein: recombinant; tags: N-terminal GST; dsDNA, one strand shown. In a few lines:
as §1

For assay [10], the target named is ETV1 (Homo sapiens, UniProt P50549 1-477). The following applies: protein: recombinant; tags: N-terminal GST; dsDNA, one strand shown. In short, it runs like this:
as §1

Assay [11] concerns the target T6, ERF (Homo sapiens, UniProt P50548 1-548).
T6 sequence: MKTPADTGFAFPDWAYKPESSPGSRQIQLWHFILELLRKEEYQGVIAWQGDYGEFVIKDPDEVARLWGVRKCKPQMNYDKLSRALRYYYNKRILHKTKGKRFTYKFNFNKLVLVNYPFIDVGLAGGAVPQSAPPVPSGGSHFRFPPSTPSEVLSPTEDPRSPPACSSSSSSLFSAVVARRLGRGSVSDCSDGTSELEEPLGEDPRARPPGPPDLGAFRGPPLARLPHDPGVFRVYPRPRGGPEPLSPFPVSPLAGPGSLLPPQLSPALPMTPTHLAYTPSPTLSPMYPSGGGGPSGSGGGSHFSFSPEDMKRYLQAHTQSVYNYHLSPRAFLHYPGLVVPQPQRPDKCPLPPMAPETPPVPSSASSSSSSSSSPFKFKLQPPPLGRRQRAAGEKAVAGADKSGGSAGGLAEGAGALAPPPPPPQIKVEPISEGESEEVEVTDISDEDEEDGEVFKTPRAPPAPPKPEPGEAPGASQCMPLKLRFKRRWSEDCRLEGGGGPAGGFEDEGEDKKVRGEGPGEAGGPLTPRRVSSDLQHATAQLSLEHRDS
Particulars: protein: recombinant; tags: N-terminal GST; dsDNA, one strand shown. In short, it runs like this: as §1

Assay [12] deals with T7, ETV3L (Homo sapiens, UniProt Q6ZN32 1-361).
T7 sequence: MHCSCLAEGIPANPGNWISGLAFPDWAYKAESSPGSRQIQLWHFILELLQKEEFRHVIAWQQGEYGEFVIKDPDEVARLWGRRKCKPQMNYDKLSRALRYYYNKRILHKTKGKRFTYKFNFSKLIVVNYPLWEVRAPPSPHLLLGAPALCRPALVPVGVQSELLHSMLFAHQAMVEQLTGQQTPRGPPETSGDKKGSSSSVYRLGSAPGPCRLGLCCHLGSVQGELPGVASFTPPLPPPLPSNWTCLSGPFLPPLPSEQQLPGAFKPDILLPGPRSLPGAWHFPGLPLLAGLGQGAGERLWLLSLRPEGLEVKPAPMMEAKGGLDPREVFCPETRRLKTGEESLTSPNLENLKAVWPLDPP
Particulars: protein: recombinant; tags: N-terminal GST; dsDNA, one strand shown. In short, it runs like this: as §1

Assay [13] concerns the target T8, ETS2 (Homo sapiens, UniProt P15036 1-469).
T8 sequence: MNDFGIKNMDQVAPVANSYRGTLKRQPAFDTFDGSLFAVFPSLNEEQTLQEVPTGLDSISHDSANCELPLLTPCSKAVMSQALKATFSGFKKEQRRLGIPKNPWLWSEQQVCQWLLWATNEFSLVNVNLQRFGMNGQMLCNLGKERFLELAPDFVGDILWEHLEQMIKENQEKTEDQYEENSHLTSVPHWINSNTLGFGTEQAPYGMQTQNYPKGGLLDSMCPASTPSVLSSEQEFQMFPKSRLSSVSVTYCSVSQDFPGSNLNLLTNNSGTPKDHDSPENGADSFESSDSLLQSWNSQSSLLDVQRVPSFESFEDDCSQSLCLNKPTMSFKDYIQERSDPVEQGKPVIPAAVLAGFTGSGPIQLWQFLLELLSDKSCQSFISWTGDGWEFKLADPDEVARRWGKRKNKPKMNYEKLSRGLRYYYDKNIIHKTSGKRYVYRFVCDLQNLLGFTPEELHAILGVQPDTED
Particulars: protein: recombinant; tags: N-terminal GST; dsDNA, one strand shown. In short, it runs like this:
as §1

Assay [14] deals with T9, SPDEF (Homo sapiens, UniProt O95238 1-335).
T9 sequence: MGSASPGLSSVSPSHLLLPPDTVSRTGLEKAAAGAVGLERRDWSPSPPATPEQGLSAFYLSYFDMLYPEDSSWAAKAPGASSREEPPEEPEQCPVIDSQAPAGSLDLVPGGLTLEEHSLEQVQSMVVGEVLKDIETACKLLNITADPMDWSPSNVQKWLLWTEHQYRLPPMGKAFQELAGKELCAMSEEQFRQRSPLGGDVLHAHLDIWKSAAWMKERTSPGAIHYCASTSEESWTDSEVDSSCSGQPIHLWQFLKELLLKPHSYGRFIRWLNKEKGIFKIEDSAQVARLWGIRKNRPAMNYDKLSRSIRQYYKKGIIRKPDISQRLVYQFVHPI
Particulars: protein: recombinant; tags: N-terminal GST; dsDNA, one strand shown. In a few lines:
as §1

The target in assay [15] is T10, ETV7 (Homo sapiens, UniProt Q9Y603 1-341).
T10 sequence: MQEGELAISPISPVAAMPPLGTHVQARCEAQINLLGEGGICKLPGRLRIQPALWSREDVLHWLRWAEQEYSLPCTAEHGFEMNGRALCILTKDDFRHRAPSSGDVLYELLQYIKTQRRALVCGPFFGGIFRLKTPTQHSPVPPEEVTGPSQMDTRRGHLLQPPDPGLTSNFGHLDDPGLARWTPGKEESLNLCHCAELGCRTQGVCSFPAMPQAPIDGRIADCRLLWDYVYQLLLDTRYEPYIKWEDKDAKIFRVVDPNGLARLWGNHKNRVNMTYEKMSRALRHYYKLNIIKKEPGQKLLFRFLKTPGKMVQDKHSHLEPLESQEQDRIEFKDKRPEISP
Particulars: protein: recombinant; tags: N-terminal GST; dsDNA, one strand shown. In a few lines: as §1

In assay [16] the target is T11, ELF5 (Homo sapiens, UniProt Q9UKW6-2 1-255).
T11 sequence: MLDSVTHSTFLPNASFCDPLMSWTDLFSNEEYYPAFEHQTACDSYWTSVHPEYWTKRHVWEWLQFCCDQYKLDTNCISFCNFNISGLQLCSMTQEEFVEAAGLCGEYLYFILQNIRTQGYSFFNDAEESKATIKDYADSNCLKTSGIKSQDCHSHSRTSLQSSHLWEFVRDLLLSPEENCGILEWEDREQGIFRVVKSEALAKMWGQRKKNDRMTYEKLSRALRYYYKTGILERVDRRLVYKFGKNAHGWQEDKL
Particulars: protein: recombinant; tags: N-terminal GST; dsDNA, one strand shown. In a few lines:
as §1

Assay [17] has as its target T12, ETV3 (Homo sapiens, UniProt P41162-2 1-143).
T12 sequence: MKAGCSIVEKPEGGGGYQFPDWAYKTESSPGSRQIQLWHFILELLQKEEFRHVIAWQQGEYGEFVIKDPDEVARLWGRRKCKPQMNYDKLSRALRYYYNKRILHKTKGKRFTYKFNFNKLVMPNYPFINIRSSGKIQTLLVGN
The following applies: protein: recombinant; tags: N-terminal GST; dsDNA, one strand shown. In a few lines:
as §1

Assay [18] addresses ETV6 (Homo sapiens, UniProt P41212 1-452). The following applies: protein: recombinant; tags: N-terminal GST; dsDNA, one strand shown. In a few lines:
as §1

Sequence of ETV5 (P41161 whole entry): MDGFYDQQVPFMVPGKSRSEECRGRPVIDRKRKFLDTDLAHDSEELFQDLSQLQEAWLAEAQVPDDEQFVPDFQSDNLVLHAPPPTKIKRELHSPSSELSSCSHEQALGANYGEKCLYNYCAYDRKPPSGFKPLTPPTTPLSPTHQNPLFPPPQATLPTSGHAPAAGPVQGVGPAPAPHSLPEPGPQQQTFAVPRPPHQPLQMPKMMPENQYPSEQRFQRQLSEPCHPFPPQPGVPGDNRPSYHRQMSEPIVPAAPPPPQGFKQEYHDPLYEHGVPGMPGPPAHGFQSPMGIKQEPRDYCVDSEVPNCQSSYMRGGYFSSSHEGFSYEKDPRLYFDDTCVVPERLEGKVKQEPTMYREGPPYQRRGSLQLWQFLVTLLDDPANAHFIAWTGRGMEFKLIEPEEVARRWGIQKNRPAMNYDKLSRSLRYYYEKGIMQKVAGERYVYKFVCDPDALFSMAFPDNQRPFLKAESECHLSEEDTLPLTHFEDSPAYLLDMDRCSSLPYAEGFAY
Sequence of CRX (O43186 whole entry): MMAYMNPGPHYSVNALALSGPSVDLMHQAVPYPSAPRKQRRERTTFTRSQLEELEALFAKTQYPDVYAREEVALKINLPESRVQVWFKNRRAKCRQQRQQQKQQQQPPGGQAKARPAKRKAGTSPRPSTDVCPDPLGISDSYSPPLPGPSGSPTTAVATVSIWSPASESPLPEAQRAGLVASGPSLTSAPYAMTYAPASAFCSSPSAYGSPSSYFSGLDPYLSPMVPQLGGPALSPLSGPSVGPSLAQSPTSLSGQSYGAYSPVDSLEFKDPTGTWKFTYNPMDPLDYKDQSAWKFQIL
Sequence of HSF1 (Q00613 whole entry): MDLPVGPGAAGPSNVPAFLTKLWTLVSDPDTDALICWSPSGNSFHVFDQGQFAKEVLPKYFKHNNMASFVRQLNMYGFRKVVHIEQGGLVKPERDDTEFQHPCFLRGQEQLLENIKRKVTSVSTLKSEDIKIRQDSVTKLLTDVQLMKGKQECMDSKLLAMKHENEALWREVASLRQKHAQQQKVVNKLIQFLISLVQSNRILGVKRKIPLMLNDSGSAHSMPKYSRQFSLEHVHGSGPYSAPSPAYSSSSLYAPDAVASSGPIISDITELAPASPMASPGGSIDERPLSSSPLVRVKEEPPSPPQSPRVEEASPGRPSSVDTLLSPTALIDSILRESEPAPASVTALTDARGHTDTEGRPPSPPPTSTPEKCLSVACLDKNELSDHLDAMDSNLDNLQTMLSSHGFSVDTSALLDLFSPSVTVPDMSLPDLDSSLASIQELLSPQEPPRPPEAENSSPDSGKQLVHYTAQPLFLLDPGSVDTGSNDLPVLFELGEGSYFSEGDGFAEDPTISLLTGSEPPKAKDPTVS
Sequence of ELF4 (Q99607 whole entry): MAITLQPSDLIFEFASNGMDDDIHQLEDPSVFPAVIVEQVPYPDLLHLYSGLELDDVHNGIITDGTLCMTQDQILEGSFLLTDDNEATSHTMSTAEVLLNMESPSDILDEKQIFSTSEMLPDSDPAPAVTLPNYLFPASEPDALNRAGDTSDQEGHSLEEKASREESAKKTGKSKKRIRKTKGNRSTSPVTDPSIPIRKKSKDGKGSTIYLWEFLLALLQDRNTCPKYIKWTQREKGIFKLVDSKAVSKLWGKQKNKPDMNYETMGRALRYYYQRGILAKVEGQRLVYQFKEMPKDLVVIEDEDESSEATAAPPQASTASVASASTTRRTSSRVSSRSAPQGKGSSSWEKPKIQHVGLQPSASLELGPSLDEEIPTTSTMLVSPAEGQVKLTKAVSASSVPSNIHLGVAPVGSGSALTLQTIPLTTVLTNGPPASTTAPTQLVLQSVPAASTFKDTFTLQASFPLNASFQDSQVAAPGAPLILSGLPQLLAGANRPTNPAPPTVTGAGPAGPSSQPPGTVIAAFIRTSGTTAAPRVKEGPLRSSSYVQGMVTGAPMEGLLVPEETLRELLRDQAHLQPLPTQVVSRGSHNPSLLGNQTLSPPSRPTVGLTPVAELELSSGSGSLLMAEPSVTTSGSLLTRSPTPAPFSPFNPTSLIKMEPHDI
Sequence of ETV6 (P41212 whole entry): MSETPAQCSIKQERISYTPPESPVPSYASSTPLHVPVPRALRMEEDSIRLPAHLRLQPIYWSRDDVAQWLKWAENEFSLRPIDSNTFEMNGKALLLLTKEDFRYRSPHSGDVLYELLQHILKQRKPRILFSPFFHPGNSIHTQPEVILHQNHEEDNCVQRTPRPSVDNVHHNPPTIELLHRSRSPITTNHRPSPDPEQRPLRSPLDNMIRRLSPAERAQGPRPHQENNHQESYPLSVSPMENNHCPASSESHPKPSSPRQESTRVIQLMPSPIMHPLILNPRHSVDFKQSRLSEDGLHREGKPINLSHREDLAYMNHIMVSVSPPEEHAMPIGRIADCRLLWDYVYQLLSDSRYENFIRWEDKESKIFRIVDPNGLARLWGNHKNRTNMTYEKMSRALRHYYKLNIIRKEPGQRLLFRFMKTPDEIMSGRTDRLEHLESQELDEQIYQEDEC
Sequence of ETV1 (P50549 whole entry): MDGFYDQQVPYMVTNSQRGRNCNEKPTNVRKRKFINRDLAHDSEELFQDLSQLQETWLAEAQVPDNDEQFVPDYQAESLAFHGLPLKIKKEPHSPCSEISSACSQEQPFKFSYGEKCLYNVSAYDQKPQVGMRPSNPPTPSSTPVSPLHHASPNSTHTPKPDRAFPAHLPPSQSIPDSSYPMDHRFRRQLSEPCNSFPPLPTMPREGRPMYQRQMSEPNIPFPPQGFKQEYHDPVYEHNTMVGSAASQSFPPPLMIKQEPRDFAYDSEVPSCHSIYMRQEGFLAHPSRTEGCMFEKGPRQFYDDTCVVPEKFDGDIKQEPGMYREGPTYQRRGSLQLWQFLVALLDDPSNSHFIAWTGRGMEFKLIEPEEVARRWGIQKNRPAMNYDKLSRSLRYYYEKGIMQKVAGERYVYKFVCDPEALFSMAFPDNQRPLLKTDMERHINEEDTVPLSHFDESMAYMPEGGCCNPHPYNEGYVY

For the sequence TATATA, the binding signal in [1] was 1.21 fold enrichment (6-mer frequency, TF over GST control); in assay [2], 1.28 fold enrichment (6-mer frequency, TF over GST control); in [3], 1.42 fold enrichment (6-mer frequency, TF over GST control); in assay [4], 1.21 fold enrichment (6-mer frequency, TF over GST control); in assay [5], 1.31 fold enrichment (6-mer frequency, TF over GST control); in [6] it was 1.38 fold enrichment (6-mer frequency, TF over GST control). The binding signal in assay [7] is 1.08 fold enrichment (6-mer frequency, TF over GST control); in assay [8], 1.35 fold enrichment (6-mer frequency, TF over GST control); in [9], 1.63 fold enrichment (6-mer frequency, TF over GST control); in assay [10] it was 1.18 fold enrichment (6-mer frequency, TF over GST control); in [11] it was 1.24 fold enrichment (6-mer frequency, TF over GST control); in assay [12], 1.23 fold enrichment (6-mer frequency, TF over GST control). Further, the binding signal was 1.31 fold enrichment (6-mer frequency, TF over GST control) in assay [13]; 1.35 fold enrichment (6-mer frequency, TF over GST control) in [14]; 1.27 fold enrichment (6-mer frequency, TF over GST control) in assay [15]; 1.23 fold enrichment (6-mer frequency, TF over GST control) in assay [16]; 1.34 fold enrichment (6-mer frequency, TF over GST control) in assay [17]; 1.28 fold enrichment (6-mer frequency, TF over GST control) in assay [18].

The values above are taken from paper PMC7862700, “An all-to-all approach to the identification of sequence-specific readers for epigenetic DNA modifications on cytosine”.
